Data as given in PubChem BioAssay (EPA / NIEHS).
The source made the active and inactive calls. How the source made its calls: active means hit-call score of the fitted dose curve at least 0.9, where 1 is the maximum; inactive means score below 0.9.

Columns and labels:
[1] = read-out: Tissue Factor, F3 (gene 2152); assay: BSK_CASM3C_TissueFactor: BioMAP Diversity Plus: CASM3C Assay for Tissue Factor Biomarker Activity (AID 2283052); details: primary human coronary artery smooth muscle cells; actives raise or lower the signal;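 further: cell surface tissue factor protein level read by ELISA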
[2] = read-out: Urokinase-type plasminogen activator receptor (uPAR), PLAUR (gene 5329); assay: BSK_CASM3C_uPAR: BioMAP Diversity Plus: CASM3C Assay for Urokinase-type plasminogen activator receptor (uPAR) Biomarker Activity (AID 2283054); details: primary human coronary artery smooth muscle cells; actives raise or lower the signal;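 further: cell-surface uPAR protein level quantified by ELISA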
[3] = read-out: Vascular cell adhesion molecule 1 (VCAM1), VCAM1 (gene 7412); assay: BSK_CASM3C_VCAM1: BioMAP Diversity Plus: CASM3C Assay for Vascular cell adhesion molecule 1 (VCAM1) Biomarker Activity (AID 2283055); details: primary human coronary artery smooth muscle cells; actives raise or lower the signal;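 further: VCAM-1 protein level quantified by ELISA on the cells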
[4] = read-out: Collagen III, COL3A1 (gene 1281); assay: BSK_hDFCGF_CollagenIII: BioMAP Diversity Plus: hDFCGF Assay for Collagen III Biomarker Activity (AID 2283056); details: primary human foreskin fibroblasts; actives raise or lower the signal
Procedure, shortened: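 Cells: human foreskin fibroblasts, primary. Dosing followed by 24 h incubation, then ELISA for collagen III. Both increases and decreases scored relative to DMSO.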

[5] = read-out: Epidermal growth factor receptor (EGFR), EGFR (gene 1956); assay: BSK_hDFCGF_EGFR: BioMAP Diversity Plus: hDFCGF Assay for Epidermal growth factor receptor (EGFR) Biomarker Activity (AID 2283057); details: primary human foreskin fibroblasts; actives raise or lower the signal
Procedure, shortened: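 Measured by ELISA: EGFR levels on primary human foreskin fibroblasts 24 h after chemical treatment, analysed relative to DMSO with bidirectional fitting.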

[6] = read-out: Interleukin-8 (IL8), CXCL8 (gene 3576); assay: BSK_hDFCGF_IL8: BioMAP Diversity Plus: hDFCGF Assay for Interleukin-8 (IL8) Biomarker Activity (AID 2283058); details: primary human foreskin fibroblasts; actives raise or lower the signal
Procedure, shortened: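 IL-8 levels from compound-treated primary human fibroblasts were read by ELISA at 24 h, with DMSO serving as baseline for bidirectional fitting.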

[7] = BSK_hDFCGF_Proliferation: Cell Proliferation Assessment in the BioMAP Diversity Plus: hDFCGF Assay (AID 2283059); details: primary human foreskin fibroblasts;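 further: curves fitted for both rise and fall of signal versus DMSO baseline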
Procedure, shortened: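 Sub-confluent human foreskin fibroblast cultures receive test chemical […]. Relative cell number is quantified by sulforhodamine B staining (0.1%, after 10% TCA fixation) at 560 nm, with bidirectional fitting referenced to DMSO.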

[8] = read-out: Macrophage colony-stimulating factor (MCSF), CSF1 (gene 1435); assay: BSK_hDFCGF_MCSF: BioMAP Diversity Plus: hDFCGF Assay for Macrophage colony-stimulating factor (MCSF) Biomarker Activity (AID 2283060); details: primary human foreskin fibroblasts; actives raise or lower the signal
Procedure, shortened: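 M-CSF levels, determined by ELISA, are taken at 24 h after dosing human skin fibroblasts. Responses in either direction are fitted with DMSO serving as the baseline.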

[9] = BSK_hDFCGF_SRB: Viability Assessment in the BioMAP Diversity Plus: hDFCGF Assay (AID 2283061); details: primary human foreskin fibroblasts;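 further: cells exposed to compound for 24 h before the read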
Procedure, shortened: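 Cells were dosed with test chemical, cultured 24 h, fixed with 10% TCA, then stained with 0.1% SRB and read at 560 nm. The fibroblasts were human foreskin primary cells, and DMSO served as baseline.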

[10] = read-out: TIMP metallopeptidase inhibitor 1 (TIMP1), TIMP1 (gene 7076); assay: BSK_hDFCGF_TIMP1: BioMAP Diversity Plus: hDFCGF Assay for TIMP metallopeptidase inhibitor 1 (TIMP1) Biomarker Activity (AID 2283062); details: primary human foreskin fibroblasts; actives raise or lower the signal
Procedure, shortened: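 Fibroblasts from human foreskin are treated with test chemical and harvested at 24 h. TIMP-1 is quantified by ELISA, and gain or loss of signal is scored against DMSO.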

[11] = read-out: Monokine induced gamma interferon (MIG), CXCL9 (gene 4283); assay: BSK_hDFCGF_MIG: BioMAP Diversity Plus: hDFCGF Assay for Monokine induced gamma interferon (MIG) Biomarker Activity (AID 2283063); details: primary human foreskin fibroblasts; actives raise or lower the signal
Procedure, shortened: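 MIG signal, determined by ELISA, reflects 24 h chemical exposure of human skin primary fibroblasts. DMSO serves as negative control and baseline.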

[12] = read-out: Matrix Metallopeptidase 1 (MMP1), MMP1 (gene 4312); assay: BSK_hDFCGF_MMP1: BioMAP Diversity Plus: hDFCGF Assay for Matrix Metallopeptidase 1 (MMP1) Biomarker Activity (AID 2283064); details: primary human foreskin fibroblasts; actives raise or lower the signal
Procedure, shortened: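 Primary human foreskin fibroblasts in the hDFCGF system were dosed with test chemical, and MMP1 was measured by ELISA 24 h later. Values come from bidirectional curve fitting against the DMSO baseline.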

[13] = read-out: Vascular cell adhesion molecule 1 (VCAM1), VCAM1 (gene 7412); assay: BSK_hDFCGF_VCAM1: BioMAP Diversity Plus: hDFCGF Assay for Vascular cell adhesion molecule 1 (VCAM1) Biomarker Activity (AID 2283065); details: primary human foreskin fibroblasts; actives raise or lower the signal;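 on AC50: VCAM-1 protein level quantified by ELISA after 24 h chemical exposure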
Procedure, shortened: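 Cells are dosed, cultured for 24 h, then VCAM-1 is quantified by ELISA; signal increases and decreases are both fitted relative to DMSO.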

[14] = read-out: Plasminogen activator inhibitor-1 (PAI1), SERPINE1 (gene 5054); assay: BSK_hDFCGF_PAI1: BioMAP Diversity Plus: hDFCGF Assay for Plasminogen activator inhibitor-1 (PAI1) Biomarker Activity (AID 2283066); details: primary human foreskin fibroblasts; actives raise or lower the signal
Procedure, shortened: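 PAI-1 levels, determined by ELISA, served as the endpoint in human foreskin fibroblast cultures exposed to compound for 24 h, with DMSO as baseline.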

[15] = read-out: Intercellular Adhesion Molecule 1 (ICAM1), ICAM1 (gene 3383); assay: BSK_KF3CT_ICAM1: BioMAP Diversity Plus: KF3CT Assay for Intercellular Adhesion Molecule 1 (ICAM1) Biomarker Activity (AID 2283067); details: primary human keratinocytes with fibroblasts; actives raise or lower the signal
Procedure, shortened: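 Dose the keratinocyte/fibroblast co-culture, wait 24 h, measure ICAM-1 by ELISA, then fit increases or decreases against DMSO. Cytotoxicity is checked in parallel cultures by SRB total-protein staining.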

[16] = read-out: Interferon-gamma inducible Protein 10 (IP10), CXCL10 (gene 3627); assay: BSK_KF3CT_IP10: BioMAP Diversity Plus: KF3CT Assay for Interferon-gamma inducible Protein 10 (IP10) Biomarker Activity (AID 2283068); details: primary human keratinocytes with fibroblasts; actives raise or lower the signal
Procedure, shortened: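 ELISA read-out of IP-10 after 24 h chemical dosing of human skin primary co-culture (keratinocytes, foreskin fibroblasts). Gain or loss of signal relative to DMSO, bidirectional curve fit.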

[17] = BSK_KF3CT_SRB: Viability Assessment in the BioMAP Diversity Plus: KF3CT Assay (AID 2283069); details: primary human keratinocytes with fibroblasts;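 further: total protein by sulforhodamine B staining as a cytotoxicity measure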
Procedure, shortened: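 Human primary keratinocyte plus foreskin fibroblast co-culture exposed to chemicals for 24 h. Total protein measured by 0.1% sulforhodamine B staining after 10% TCA fixation, read at 560 nm; bidirectional fitting versus DMSO baseline.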

[18] = read-out: Interleukin-1 alpha (IL1a), IL1A (gene 3552); assay: BSK_KF3CT_IL1a: BioMAP Diversity Plus: KF3CT Assay for Interleukin-1 alpha (IL1a) Biomarker Activity (AID 2283070); details: primary human keratinocytes with fibroblasts; actives raise or lower the signal
Procedure, shortened: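 Human keratinocyte plus foreskin fibroblast primary co-culture, sampled 24 h after chemical dosing. IL-1a measured by ELISA; responses fitted bidirectionally against DMSO baseline (negative control), so gain or loss of signal both count.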

[19] = read-out: TIMP metallopeptidase inhibitor 2 (TIMP2), TIMP2 (gene 7077); assay: BSK_KF3CT_TIMP2: BioMAP Diversity Plus: KF3CT Assay for TIMP metallopeptidase inhibitor 2 (TIMP2) Biomarker Activity (AID 2283071); details: primary human keratinocytes with fibroblasts; actives raise or lower the signal
Procedure, shortened: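 Keratinocyte–fibroblast co-culture, 24 h exposure; TIMP-2 ELISA, DMSO-normalised bidirectional fit. Parallel SRB (0.1%, TCA-fixed, 560 nm) total-protein staining gauges cytotoxicity.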

Measured: AC50

C1=CC2C3C=CC(C3)C2C1 (centres undefined)
inactive: all assays above

O=CN1CCOCC1
inactive: all assays above

CC(=O)C1(C)CC2=C(CCCC2(C)C)CC1C (centres undefined)
active: [1] 11.6 µM | [2] 12.3 µM | [3] 11.4 µM | [4] 10.5 µM | [5] 6.8 µM | [6] 31.7 µM | [7] 10.6 µM | [8] 10.9 µM | [9] 11.2 µM | [10] 12 µM | [11] 14.2 µM | [12] 12.8 µM | [13] 9.73 µM | [14] 11.8 µM | [15] 12.3 µM | [16] 11.2 µM | [17] 10.2 µM | [18] 13.1 µM | [19] 5.63 µM

CN(c1nccc(=O)[nH]1)C1CCN(c2nc3ccccc3n2Cc2ccc(F)cc2)CC1
inactive: all assays above

CSCCC=O
inactive: all assays above

Oc1c(Cl)cc(Cl)c(Cl)c1Cc1c(O)c(Cl)cc(Cl)c1Cl
inactive: [5]
active: [1] 1.73 µM | [2] 1.97 µM | [3] 9.96 µM | [4] 4.93 µM | [6] 3.96 µM | [7] 0.113 µM | [8] 1.58 µM | [9] 5.15 µM | [10] 1.94 µM | [11] 3.45 µM | [12] 3.28 µM | [13] 2.22 µM | [14] 0.338 µM | [15] 3.14 µM | [16] 2.4 µM | [17] 5.15 µM | [18] 1.83 µM | [19] 1.79 µM
